The values that follow come from PubChem BioAssay (EPA / NIEHS).

Assay [1] in a line: ACEA_ER_80hr: ACEA Biosciences xCELLigence Real-Time Cell Analysis on Estrogen Receptor Agonism for Proliferation (AID 2282667; active = hit-call score of the fitted dose curve at least 0.9, where 1 is the maximum). The note with it: T47D proliferation, impedance (xCELLigence), 80 h. Put shortly: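 Impedance readout (RT-CES) of T47D proliferation at 80 h post-dose; gain of signal vs DMSO baseline. Compounds: 8 conc, 1:4 serial, top 100 uM final, ≤0.5% DMSO; biological duplicate.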

Assay [2] can be described thus: APR_HepG2_CellCycleArrest_24hr: Apredica 24-hour HepG2 Assay for Cell Cycle Arrest (AID 2282905).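 Note: cell cycle arrest scored as ratio of 2N to 4N nuclear DNA content.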 The note with it: imaging, actives raise or lower the signal. Put shortly:
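Step one: dose HepG2 with test compounds, 0.39–200 uM, 0.5% DMSO, 24 hr. Step two: fix, permeabilize, stain nuclei with Hoechst 33342. Step three: image six fields per well at 20x, quantify DNA content, fit bidirectionally relative to DMSO.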

The nature of assay [3]: APR_HepG2_NuclearSize_24hr: Apredica 24-hour HepG2 Assay for Nuclear Size (AID 2282907). The note with it: high-content imaging, actives raise or lower the signal. Put shortly: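 After fixation and permeabilization, 24-hr-treated HepG2 cells were stained with Hoechst 33342 and imaged on an ArrayScan (20x). Doses spanned 0.39–200 uM in duplicate. Nuclear diameter changes in either direction were fitted relative to 0.5% DMSO controls.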

A short description of assay [4]: APR_HepG2_CellLoss_24hr: Apredica 24-hour HepG2 Assay for Cell Loss (AID 2282908).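 For AC50: fit in both directions so a hit may be cell loss or gain.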 As to conditions: high-content imaging. Put shortly: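 Duplicate wells received compound at ten concentrations (0.39–200 uM; final DMSO 0.5% v/v). After fixation with formaldehyde, nuclei stained with Hoechst 33342 were imaged at 20x. Loss or gain of cell count was fitted relative to DMSO controls.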

Assay [5] in a line: APR_HepG2_MicrotubuleCSK_24hr: Apredica 24-hour HepG2 Assay for Microtubule CSK Stabilty (AID 2282909). As to conditions: HepG2 microtubule cytoskeleton imaging, actives raise or lower the signal. Put shortly: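 Microtubule stability is scored from tubulin immunofluorescence in fixed HepG2 cells imaged at 20x. Cells receive ten compound concentrations up to 200 uM for 24 h; taxol and DMSO serve as positive and negative controls.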

Assay [6] can be described thus: APR_HepG2_MitoticArrest_24hr: Apredica 24-hour HepG2 Assay for Mitotic Arrest (AID 2282910). The note with it: high-content imaging, actives raise or lower the signal. Put shortly: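 High-content imaging of fixed HepG2 cells labeled with Hoechst 33342 and anti-phospho-histone H3, after 24 h treatment. Ten concentrations 0.39 to 200 uM in duplicate, final DMSO 0.5%; changes fitted both directions relative to DMSO.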

Assay [7] in a line: APR_HepG2_MitoMembPot_24hr: Apredica 24-hour HepG2 Assay for Mitochondrial Membrane Potential (AID 2282911). The note with it: imaging, actives raise or lower the signal. Put shortly:
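HepG2, 24 hr dosing, 10 concentrations 0.39–200 uM, 0.5% DMSO final. Live-cell MitoTracker Red CMXRos 250 nM 30 min, then 3.7% formaldehyde fix. HCS fluorescence imaging, 20x; bidirectional fit vs DMSO baseline.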

A short description of assay [8]: APR_HepG2_MitoMass_24hr: Apredica 24-hour HepG2 Assay for Mitochondrial Mass (AID 2282912). The note with it: high-content imaging, actives raise or lower the signal. Put shortly: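 Readout: fluorescence of MitoTracker Red CMXRos (250 nM, added 30 min pre-fixation) in fixed HepG2 cells imaged by HCS. Exposure lasted 24 hr at 0.39–200 uM; increases and decreases were both fitted relative to DMSO.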

The nature of assay [9]: APR_HepG2_CellCycleArrest_72hr: Apredica 72-hour HepG2 Assay for Cell Cycle Arrest (AID 2282914). As to conditions: high-content imaging, actives raise or lower the signal. Put shortly:
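HepG2, 72 hr exposure, 10-point 0.39–200 uM, duplicate, 0.5% DMSO final. Fix 3.7% formaldehyde 30 min RT, Triton X-100 0.5%, Hoechst 33342 2 ug/mL. ArrayScan 20x, six fields/well; DNA content per nucleus; bidirectional fit vs DMSO.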

Assay [10] can be described thus: APR_HepG2_p53Act_24hr: Apredica 24-hour HepG2 Assay for p53 Activation (AID 2282913).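 Note: p53 protein immunofluorescence averaged per cell in HepG2 with Hoechst nuclei.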 The note with it: high-content imaging, actives raise or lower the signal. Put shortly:
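Read-out: Cy5 immunofluorescence for p53 in fixed, permeabilized HepG2, imaged by HCS with Hoechst-defined nuclei. Dosing was 24 hr at 0.39–200 uM in 0.5% DMSO. Curves were fitted bidirectionally relative to DMSO.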

Inconclusive results are not listed. Calls of active or inactive are those of the source. Rule for the calls, unless noted: active = hit-call score of the fitted dose curve at least 0.9, where 1 is the maximum; inactive = score below 0.9.

What is called AC50 is the concentration giving half of the maximal activity seen. For the compound `CCOC(=O)C(C)(C)Oc1ccc(Cl)cc1`, the compound was called inactive in assay [1], in [2], in [3], in [5], in [6] and in assay [8]. Further, the result in assay [9] was inactive. Further, the concentration at half-maximal activity (AC50) in assay [4] is 115 µM (active); in assay [7], 121 µM (active).

As for `CC(=O)Oc1ccccc1C(=O)O`, the call in assay [1], in [2], in [3], in assay [4], in assay [5] and in assay [7] was inactive. Further, the result in assay [8], in assay [10] and in assay [9] was inactive.

As to `CCCCc1ccc2c(n1)[C@@H](c1ccc(OC)cc1C[C@H](C)C(=O)O)[C@H](C(=O)O)[C@H]2c1ccc2c(c1)OCO2`, the compound was called inactive in [1], in [2], in [3], in assay [4], in assay [5] and in assay [7]. In addition, the call in assay [8], in [10] and in [9] was inactive.

Consider `c1cc(-c2ccncc2)ccn1`, for which the result in assay [1], in assay [2], in [3], in assay [4], in [5] and in assay [6] was inactive. In addition, the compound was called inactive in assay [7], in [8] and in assay [9].

Consider `CCCCC(CC)COC(=O)CC(C(=O)OCC(CC)CCCC)S(=O)(=O)O` (stereo not drawn), for which the compound was classed as inactive in assay [1], in assay [2], in assay [3], in assay [5], in assay [7] and in assay [8]. Also, the compound was classed as inactive in [9]. Further, the AC50 in [4] was 126 µM (active); in assay [10] it was 104 µM (active).

`C=CCOC(=O)c1ccccc1C(=O)OCC=C`: the compound was classed as inactive in assay [1], in [2], in assay [3], in [4], in assay [5] and in assay [6]. Further, the call in assay [7], in [8] and in assay [9] was inactive.

As to `CCCCCCCCCCCC(=O)OC`, the outcome in assay [1], in assay [2], in [3], in assay [4], in assay [5] and in assay [7] was inactive. Further, the result in assay [8], in [10] and in assay [9] was inactive.

Take `CCCCCCCCCCCCCCCC`: the result in [1], in assay [2], in [3], in assay [4], in assay [5] and in assay [6] was inactive. In addition, the compound was called inactive in [7], in assay [8] and in assay [9].

Turning to `C[C@]12C=CC(=O)C=C1CC[C@@H]1[C@@H]2C(=O)C[C@@]2(C)[C@H]1CC[C@]2(O)C(=O)CO`, in [1], the half-maximal activity concentration (AC50) was 14.8 µM (active). In addition, the call in [2], in [3], in [4], in assay [5], in [6] and in assay [7] was inactive. Besides, the result in [8] and in assay [9] was inactive.

`CN1CCN(Cc2cc(-c3ccc4[nH]c(=O)oc4c3)co2)[C@@H](c2ccc(F)cc2)C1`: the outcome in [1], in assay [2], in assay [3], in assay [7] and in [8] was inactive. Moreover, the AC50 in [4] was 89.7 µM (active); in assay [5], 148 µM (active); in [6] it was 42.1 µM (active); in [9], 83.5 µM (active).

On to `O=c1c(O)c(-c2ccc(O)c(O)c2)oc2cc(O)cc(O)c12`, for which the half-maximal activity concentration (AC50) was 26.4 µM (active) in assay [1], 58.4 µM (active) in [2], 64.2 µM (active) in [7] and 103 µM (active) in [9]. Besides, the compound was called inactive in [3], in assay [4], in [5], in assay [8] and in assay [10].

For the compound `COc1cc(C=O)ccc1O`, the result in assay [1], in [2], in assay [3], in assay [4], in assay [5] and in [6] was inactive. Moreover, the outcome in [7], in assay [8] and in assay [9] was inactive.

As for `COc1ccc(S(=O)(=O)N2C(=O)[C@@](c3ccccc3OC)(N3C[C@H](O)C[C@H]3C(=O)N(C)C)c3cc(Cl)ccc32)c(OC)c1`, the outcome in assay [1], in assay [5], in assay [7] and in assay [9] was inactive. Moreover, the AC50 in [2] is 86.2 µM (active); in [3], 93.2 µM (active); in assay [4], 92.4 µM (active); in assay [6], 63 µM (active); in assay [8] it was 78.1 µM (active).

Turning to `CC1(C)CC(N=C=O)CC(C)(CN=C=O)C1` (stereo not drawn), the call in [1], in [2], in assay [3], in assay [4], in assay [5] and in assay [6] was inactive. Besides, the call in assay [7] and in assay [8] was inactive. In addition, the AC50 in assay [9] is 92.5 µM (active).

As to `CC(CO)OC(C)CO` (stereo not drawn) (tested in a mixture with another compound), the result in assay [1], in [2], in assay [3], in assay [4], in assay [5] and in assay [7] was inactive. The call in [8], in [10] and in assay [9] was inactive.

Regarding `CCCCCC(=O)O`, the compound was called inactive in assay [1], in assay [2], in assay [3], in assay [4], in assay [5] and in [6]. In addition, the call in assay [7], in [8] and in [9] was inactive.

With `CCCCCCCCCCO`, the concentration at half-maximal activity (AC50) in assay [1] was 19.8 µM (active). Besides, the compound was called inactive in [2], in assay [3], in assay [4], in assay [5], in [7] and in assay [8]. Also, the compound was classed as inactive in assay [10] and in assay [9].

Take `Nc1ccccc1N`: the compound was classed as inactive in assay [1], in assay [3], in assay [5], in assay [7] and in assay [8]. Besides, the concentration at half-maximal activity (AC50) in assay [2] was 15.8 µM (active); in assay [4], 12.9 µM (active); in [10] it was 32.3 µM (active); in [9], 5.63 µM (active).

Turning to `CCCCCCCCCCCCCO`, the call in [1], in [2], in assay [3], in [7], in assay [8] and in assay [10] was inactive. Besides, the values for the half-maximal activity concentration (AC50) in assay [4], in assay [5] and in [9] were 138 µM (active), 117 µM (active) and 52.3 µM (active), respectively.

For `CNC(=O)[C@H]1O[C@@H](n2cnc3c(NCc4cc(Cl)ccc4OCc4cc(C)no4)ncnc32)[C@H](O)[C@@H]1N`, the compound was called inactive in assay [1], in assay [2], in [3], in [4], in [5] and in assay [8]. For the same compound, the call in assay [9] was inactive. The concentration at half-maximal activity (AC50) in [7] is 0.0385 µM (active).

Regarding `CC(=O)C(C)=CC1C(C)=CCCC1(C)C` (stereo not drawn), the compound was called inactive in assay [1], in assay [2], in [3], in [4], in [5] and in [7]. Besides, the call in [8] and in [9] was inactive.

With `Cc1cc(NC(=O)C(=O)O)cc(C)c1Oc1ccc(O)c2c1CCC2`, the result in assay [1], in assay [2], in assay [3], in assay [4], in [5] and in [7] was inactive. The compound was classed as inactive in assay [8] and in [9].

Turning to `COc1ccc2c(c1)c(CC(=O)O)c(C)n2C(=O)c1ccc(Cl)cc1`, the result in assay [1], in assay [3], in [4], in assay [5], in [7] and in assay [8] was inactive. Also, the half-maximal activity concentration (AC50) was 76.4 µM (active) in [2] and 100 µM (active) in assay [9].
